The target in test [1] is Paired box protein Pax-6 (Homo sapiens) (UniProt P26367). Kind of test: ATG_Pax6_CIS: Attagene CIS-FACTORIAL HepG2 Assay for human Paired Box 6 (PAX6) (AID 2282956). The following applies: HepG2 CIS-FACTORIAL PAX6 reporter transcription, RNA readout; actives raise or lower the signal. The procedure, abridged: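 DMSO-referenced bidirectional fits of reporter mRNA fluorescence; HepG2 with transient cis-promoter MRTUs, 24 h post-dose, RT-PCR plus capillary electrophoresis detection.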
Chain of Paired box protein Pax-6 (Homo sapiens) (P26367 whole entry, looked up): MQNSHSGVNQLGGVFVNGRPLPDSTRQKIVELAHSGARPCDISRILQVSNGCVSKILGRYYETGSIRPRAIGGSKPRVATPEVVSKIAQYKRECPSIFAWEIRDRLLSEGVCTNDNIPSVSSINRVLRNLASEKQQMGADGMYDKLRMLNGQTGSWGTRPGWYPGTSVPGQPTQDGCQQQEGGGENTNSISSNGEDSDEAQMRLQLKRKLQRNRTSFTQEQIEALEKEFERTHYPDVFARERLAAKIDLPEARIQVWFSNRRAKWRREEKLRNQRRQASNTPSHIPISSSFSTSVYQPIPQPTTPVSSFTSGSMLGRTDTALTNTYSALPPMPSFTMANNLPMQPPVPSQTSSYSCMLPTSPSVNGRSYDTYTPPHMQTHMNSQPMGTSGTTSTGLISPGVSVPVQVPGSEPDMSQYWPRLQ

Test [2] in a line: ATG_PXRE_CIS: Attagene CIS-FACTORIAL HepG2 Assay for human Pregnane X Receptor Element (PXRE) (AID 2282957). The settings on record: HepG2 Attagene CIS-FACTORIAL PXRE reporter, mRNA; actives raise or lower the signal. The procedure, abridged: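 Using HepG2 transfected with multiple reporter transcription units, endogenous factor-driven transcription was scored as reporter mRNA after 24 h exposure.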

A short description of test [3]: ATG_PPRE_CIS: Attagene CIS-FACTORIAL HepG2 Assay for human Peroxisome Proliferator-activated Response Element (PPRE) (AID 2282958). The settings on record: HepG2 PPRE cis-element reporter, Attagene transcription factor profiling; actives raise or lower the signal. The procedure, abridged:
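After human HepG2 hepatoma cells were transiently transfected with cis-promoter reporter constructs, they were exposed to test chemicals for 24 hours. Reporter RNA was then reverse-transcribed, PCR-amplified, FAM-labeled, HpaI-digested and quantified by capillary electrophoresis.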

Test [4] is described as follows: ATG_RORE_CIS: Attagene CIS-FACTORIAL HepG2 Assay for human RAR-related Orphan Receptor Element (RORE) (AID 2282959). The settings on record: HepG2 Attagene cis-factorial RORE reporter, mRNA; actives raise or lower the signal. In short, it runs like this: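 Measured here: transcript induction of a cis-regulated reporter in HepG2 cells transiently transfected via FuGene 6. After 24 h, RNA was processed by RT-PCR and fluorescent capillary electrophoresis; DMSO defined baseline activity.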

Test [5] is described as follows: ATG_Sox_CIS: Attagene CIS-FACTORIAL HepG2 Assay for human SRY-box transcription factor (SOX) (AID 2282960). The following applies: HepG2 Attagene cis-factorial SOX reporter, mRNA; actives raise or lower the signal. In short, it runs like this:
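Using transiently transfected HepG2 cells, reporter transcription driven by cis elements was assessed 24 h after dosing. Signal was fluorescence of capillary-separated RT-PCR products, with DMSO defining baseline activity.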

The target of test [6] is Transcription factor Sp1 (Homo sapiens) (UniProt P08047). In words: ATG_Sp1_CIS: Attagene CIS-FACTORIAL HepG2 Assay for human Specificity Protein 1 (Sp1) (AID 2282961). The settings on record: HepG2 Sp1 cis-reporter transcription, actives raise or lower the signal. The procedure, abridged: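 After transient transfection of HepG2 cells with cis-promoter reporter units and 24 h chemical treatment, reporter transcripts were quantified by RT-PCR and capillary electrophoresis fluorescence. Gain- and loss-of-signal fitted against DMSO.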
Chain of Transcription factor Sp1 (Homo sapiens) (P08047 whole entry, looked up): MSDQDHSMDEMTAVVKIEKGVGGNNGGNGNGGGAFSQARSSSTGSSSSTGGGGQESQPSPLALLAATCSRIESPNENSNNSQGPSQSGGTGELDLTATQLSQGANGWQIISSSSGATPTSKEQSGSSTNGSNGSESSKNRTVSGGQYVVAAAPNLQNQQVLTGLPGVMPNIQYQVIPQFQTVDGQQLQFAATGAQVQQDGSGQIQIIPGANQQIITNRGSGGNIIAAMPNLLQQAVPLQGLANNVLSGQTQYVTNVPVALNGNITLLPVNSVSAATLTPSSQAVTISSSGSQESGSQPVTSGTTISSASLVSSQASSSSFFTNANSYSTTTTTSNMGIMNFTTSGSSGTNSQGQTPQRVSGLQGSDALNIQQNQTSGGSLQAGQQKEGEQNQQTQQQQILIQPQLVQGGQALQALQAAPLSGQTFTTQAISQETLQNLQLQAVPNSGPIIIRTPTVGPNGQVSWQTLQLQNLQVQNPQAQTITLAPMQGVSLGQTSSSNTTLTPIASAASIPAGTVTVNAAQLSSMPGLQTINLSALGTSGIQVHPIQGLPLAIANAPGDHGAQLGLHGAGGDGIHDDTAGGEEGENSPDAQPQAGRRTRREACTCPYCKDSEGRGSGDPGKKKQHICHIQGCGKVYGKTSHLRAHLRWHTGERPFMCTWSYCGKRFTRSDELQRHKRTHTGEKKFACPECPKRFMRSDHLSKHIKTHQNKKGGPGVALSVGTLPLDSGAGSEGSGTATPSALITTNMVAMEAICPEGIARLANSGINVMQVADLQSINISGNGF

A short description of test [7]: ATG_SREBP_CIS: Attagene CIS-FACTORIAL HepG2 Assay for human Sterol Regulatory Element Binding (SREBP) (AID 2282962). The settings on record: HepG2 Attagene cis-factorial SREBP reporter, mRNA; actives raise or lower the signal. In short, it runs like this: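 In this cis-format assay, HepG2 liver cells express reporters controlled by promoter elements responsive to native transcription factors. Exposure lasts 24 h; reporter mRNA fluorescence from capillary electrophoresis gives the signal, fitted bidirectionally against DMSO.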

The target of test [8] is Signal transducer and activator of transcription 3 (Homo sapiens) (UniProt P40763). In words: ATG_STAT3_CIS: Attagene CIS-FACTORIAL HepG2 Assay for human Signal Transducer and Activator of Transcription 3 (STAT3) (AID 2282963). The following applies: HepG2, Attagene cis-factorial STAT3 reporter transcription; actives raise or lower the signal. The procedure, abridged:
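Cis-factorial format: endogenous transcription factors in HepG2 drive transfected reporter units. After 24 h treatment, reporter RNA was reverse-transcribed, amplified, FAM-labelled and HpaI-digested before CE analysis; activity scored in both directions against DMSO.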

Test [9] in a line: ATG_TA_CIS: Attagene CIS-FACTORIAL HepG2 Assay for human TA Basal Promoter (AID 2282964). The following applies: HepG2 Attagene CIS-factorial TA basal promoter reporter; actives raise or lower the signal. In short, it runs like this:
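Fluorescence from labelled RT-PCR reporter fragments, separated by capillary electrophoresis, gives the signal. Cells: HepG2 transiently carrying multiple reporter units, 24 h chemical dosing. Gain or loss relative to DMSO.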

A short description of test [10]: ATG_TCF_b_cat_CIS: Attagene CIS-FACTORIAL HepG2 Assay for human T-Cell-Factor with beta-catenin (TCF/b-cat) (AID 2282965). The following applies: HepG2 TCF/beta-catenin cis-reporter transcription, actives raise or lower the signal. In short, it runs like this:
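Measured: reporter mRNA in HepG2 transiently transfected with cis-promoter reporter units, 24 h after chemical addition. Fitting was bidirectional, DMSO as negative control.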

A short description of test [11]: ATG_TAL_CIS: Attagene CIS-FACTORIAL HepG2 Assay for human TAL Basal Promoter (AID 2282966).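 Also: background control endpoint measuring basal TAL promoter reporter mRNA not a specific factor.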 The settings on record: HepG2 Attagene cis-factorial TAL promoter reporter; actives raise or lower the signal. The procedure, abridged:
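After 24 hours of chemical exposure, transfected HepG2 cells yielded RNA that was converted to 6-FAM-labelled, HpaI-digested reporter fragments for capillary electrophoresis. Values derive from bidirectional fitting against DMSO controls.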

A short description of test [12]: ATG_TGFb_CIS: Attagene CIS-FACTORIAL HepG2 Assay for human Transforming Growth Factor (TGF) (AID 2282967). The following applies: HepG2 Attagene CIS TGFb reporter, mRNA transcription; actives raise or lower the signal. The procedure, abridged:
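Bidirectional fitting relative to DMSO gave the endpoint. Underlying data: reporter mRNA from HepG2 cells carrying transiently transfected cis-regulated reporter constructs, harvested 24 h after dosing and analyzed by RT-PCR and capillary electrophoresis.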

Test [13] in a line: ATG_VDRE_CIS: Attagene CIS-FACTORIAL HepG2 Assay for human Vitamin D Receptor Element (VDRE) (AID 2282968). The following applies: HepG2 VDRE cis-reporter transcription, actives raise or lower the signal. In short, it runs like this: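 Measures endogenous factor activity through cis-element-driven reporter transcripts in transiently transfected HepG2. Cells are treated 24 h; reporter mRNA is quantified by RT-PCR and capillary electrophoresis; fitting is bidirectional.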

The target of test [14] is Nuclear receptor subfamily 1 group I member 3 (Homo sapiens) (UniProt Q14994). In words: ATG_CAR_TRANS: Attagene TRANS-FACTORIAL HepG2 Assay for human Constitutive Androstane Receptor (CAR) (AID 2282969; active = hit-call score of the fitted dose curve at least 0.9, where 1 is the maximum;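 also: activators raise reporter mRNA above DMSO so AC50 marks induction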). The settings on record: HepG2 Attagene TRANS-FACTORIAL CAR reporter. The procedure, abridged: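 Signal is reporter mRNA induction relative to DMSO, measured 24 h after dosing by RT-PCR with fluorescent primer extension and capillary electrophoresis. Human HepG2 liver cells carried transiently transfected chimeric NR-Gal4/GAL4-UAS reporter constructs.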
Chain of Nuclear receptor subfamily 1 group I member 3 (Homo sapiens) (Q14994 whole entry, looked up, the tested form may be a part): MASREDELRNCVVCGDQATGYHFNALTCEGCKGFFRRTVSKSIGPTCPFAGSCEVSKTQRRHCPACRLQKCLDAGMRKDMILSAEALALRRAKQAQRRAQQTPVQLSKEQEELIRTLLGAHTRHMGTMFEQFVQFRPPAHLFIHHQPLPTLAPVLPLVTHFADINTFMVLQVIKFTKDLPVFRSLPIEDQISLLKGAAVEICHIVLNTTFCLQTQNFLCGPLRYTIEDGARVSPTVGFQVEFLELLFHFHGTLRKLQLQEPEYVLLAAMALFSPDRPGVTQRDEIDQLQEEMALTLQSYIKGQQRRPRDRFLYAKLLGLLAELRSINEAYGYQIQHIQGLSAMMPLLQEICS

The target of test [15] is Estrogen receptor (Homo sapiens) (UniProt P03372). In words: ATG_ERa_TRANS: Attagene TRANS-FACTORIAL HepG2 Assay for human Estrogen Receptor alpha (ERa) (AID 2282970; active = hit-call score of the fitted dose curve at least 0.9, where 1 is the maximum). The following applies: HepG2 Attagene TRANS ERa GAL4 reporter, mRNA. In short, it runs like this:
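Liver-derived HepG2 cells expressing chimeric nuclear receptor-Gal4 proteins from transient transfection were exposed for 24 hours. Gain of reporter mRNA signal versus DMSO, read by capillary electrophoresis of FAM-labelled PCR products, was recorded.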

Test [16] deals with X-box-binding protein 1 (Homo sapiens) (UniProt P17861). In words: ATG_Xbp1_CIS: Attagene CIS-FACTORIAL HepG2 Assay for human X-box Binding Protein 1 (XBP1) (AID 2282972). The settings on record: HepG2 XBP1 cis-element reporter, Attagene multiplex; actives raise or lower the signal. In short, it runs like this:
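Changes in reporter transcript abundance, read by RT-PCR and capillary electrophoresis, reflect endogenous transcription factor activity. Transfected HepG2 cells received compound for 24 hours; DMSO defined baseline for bidirectional analysis.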

Test [17] concerns the target Steroid hormone receptor ERR1 (Homo sapiens) (UniProt P11474). Kind of test: ATG_ERRa_TRANS: Attagene TRANS-FACTORIAL HepG2 Assay for human Estrogen-Related Receptor alpha (ERRa) (AID 2282971; active = hit-call score of the fitted dose curve at least 0.9, where 1 is the maximum). The following applies: HepG2 Attagene TRANS reporter, ERRa transactivation. The procedure, abridged: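 Reporter transcript induction was quantified by RT-PCR and capillary electrophoresis of FAM-labelled, HpaI-cut products after 24 h treatment of HepG2 cells carrying transiently transfected GAL4-UAS reporter units and an exogenous ERRa-Gal4 fusion; activity scored as increase over DMSO.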

Test [18] is described as follows: ATG_M_19_TRANS: Attagene TRANS-FACTORIAL HepG2 Assay for M19 Transcription Factor (Internal Marker) (AID 2282974; active = hit-call score of the fitted dose curve at least 0.9, where 1 is the maximum). The following applies: HepG2 Attagene TRANS-FACTORIAL M19 internal marker reporter. In short, it runs like this:
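Gain-of-signal in reporter mRNA, relative to DMSO, was scored from capillary electrophoresis fluorescence. HepG2 cells carried transiently transfected multiple reporter transcription units and were incubated with test chemicals for 24 h.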

Test [19] in a line: ATG_GAL4_TRANS: Attagene TRANS-FACTORIAL HepG2 Assay for GAL4 (Internal Marker) (AID 2282976; active = hit-call score of the fitted dose curve at least 0.9, where 1 is the maximum). The following applies: HepG2 Attagene TRANS GAL4 internal marker reporter. The procedure, abridged: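 First, HepG2 cells were transfected with reporter units under GAL4-UAS control. Next, they were treated with chemical for 24 h. Finally, RNA was reverse-transcribed, PCR-amplified, FAM-labelled and resolved by capillary electrophoresis, with induction scored against DMSO.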

The record followed here is PubChem BioAssay (EPA / NIEHS).

Records with an inconclusive call do not appear. Activity calls are given as the source filed them. The calls were made as follows, unless noted: active = hit-call score of the fitted dose curve at least 0.9, where 1 is the maximum; inactive = score below 0.9.

A word on the AC50: it is the midpoint of the concentration-response curve, whichever way the signal moves.

Chain of Steroid hormone receptor ERR1 (Homo sapiens) (P11474 whole entry, looked up, the tested form may be a part): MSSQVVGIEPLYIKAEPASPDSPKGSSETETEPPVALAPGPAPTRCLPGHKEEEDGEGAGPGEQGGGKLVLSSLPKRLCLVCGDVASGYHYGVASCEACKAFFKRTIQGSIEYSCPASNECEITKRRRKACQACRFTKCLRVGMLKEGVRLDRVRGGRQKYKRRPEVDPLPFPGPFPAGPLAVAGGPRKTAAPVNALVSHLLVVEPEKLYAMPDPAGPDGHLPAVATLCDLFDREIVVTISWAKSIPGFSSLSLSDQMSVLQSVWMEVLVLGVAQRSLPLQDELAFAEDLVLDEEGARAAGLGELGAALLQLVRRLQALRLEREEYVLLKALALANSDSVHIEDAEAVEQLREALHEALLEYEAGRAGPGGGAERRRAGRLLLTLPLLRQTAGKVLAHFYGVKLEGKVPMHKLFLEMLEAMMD
Chain of Estrogen receptor (Homo sapiens) (P03372 whole entry, looked up, the tested form may be a part): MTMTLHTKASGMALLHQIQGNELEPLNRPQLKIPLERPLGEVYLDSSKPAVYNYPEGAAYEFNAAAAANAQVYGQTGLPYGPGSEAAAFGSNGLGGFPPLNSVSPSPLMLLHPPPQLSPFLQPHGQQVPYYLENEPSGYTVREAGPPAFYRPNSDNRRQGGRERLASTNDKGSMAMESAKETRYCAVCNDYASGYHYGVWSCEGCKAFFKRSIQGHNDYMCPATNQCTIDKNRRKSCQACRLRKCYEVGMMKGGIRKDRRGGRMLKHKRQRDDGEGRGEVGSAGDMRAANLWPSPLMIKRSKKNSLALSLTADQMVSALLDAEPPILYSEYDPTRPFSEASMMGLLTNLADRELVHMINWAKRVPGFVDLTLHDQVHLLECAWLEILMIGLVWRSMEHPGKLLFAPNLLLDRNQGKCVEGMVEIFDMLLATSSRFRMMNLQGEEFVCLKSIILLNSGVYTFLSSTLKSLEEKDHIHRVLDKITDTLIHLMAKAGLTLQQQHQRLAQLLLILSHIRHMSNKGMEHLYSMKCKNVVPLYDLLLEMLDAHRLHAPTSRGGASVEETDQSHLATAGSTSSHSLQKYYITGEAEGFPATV
Chain of X-box-binding protein 1 (Homo sapiens) (P17861 whole entry, looked up): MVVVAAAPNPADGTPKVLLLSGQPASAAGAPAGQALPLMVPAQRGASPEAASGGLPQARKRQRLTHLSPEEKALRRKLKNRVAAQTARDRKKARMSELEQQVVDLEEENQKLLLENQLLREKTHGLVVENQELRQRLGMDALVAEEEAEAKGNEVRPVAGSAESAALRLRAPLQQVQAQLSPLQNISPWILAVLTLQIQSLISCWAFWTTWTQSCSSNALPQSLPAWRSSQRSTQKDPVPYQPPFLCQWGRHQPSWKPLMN
Chain of Signal transducer and activator of transcription 3 (Homo sapiens) (P40763 whole entry, looked up): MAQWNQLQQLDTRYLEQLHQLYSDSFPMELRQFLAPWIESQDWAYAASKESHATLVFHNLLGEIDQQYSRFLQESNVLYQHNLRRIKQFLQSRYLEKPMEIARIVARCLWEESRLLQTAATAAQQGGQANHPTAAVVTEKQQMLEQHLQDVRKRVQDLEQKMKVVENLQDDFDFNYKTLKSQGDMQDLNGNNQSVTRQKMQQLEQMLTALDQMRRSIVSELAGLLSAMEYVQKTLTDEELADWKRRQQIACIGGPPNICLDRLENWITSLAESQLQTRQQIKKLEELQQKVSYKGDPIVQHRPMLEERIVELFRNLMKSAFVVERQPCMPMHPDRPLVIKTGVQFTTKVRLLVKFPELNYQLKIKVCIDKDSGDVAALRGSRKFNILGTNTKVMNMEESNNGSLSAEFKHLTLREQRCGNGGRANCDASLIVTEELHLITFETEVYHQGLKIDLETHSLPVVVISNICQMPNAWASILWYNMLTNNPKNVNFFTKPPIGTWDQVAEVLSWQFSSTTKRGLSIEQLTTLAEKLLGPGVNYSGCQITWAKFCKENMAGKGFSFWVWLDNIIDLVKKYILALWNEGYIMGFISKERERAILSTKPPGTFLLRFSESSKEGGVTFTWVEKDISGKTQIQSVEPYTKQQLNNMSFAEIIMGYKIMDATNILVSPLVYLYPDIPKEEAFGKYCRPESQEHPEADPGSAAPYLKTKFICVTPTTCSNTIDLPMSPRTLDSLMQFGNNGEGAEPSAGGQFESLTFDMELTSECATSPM

For `CCN(CC#N)c1cccc(C)c1`, the outcome in test [1], in test [3], in test [4], in test [5], in test [6] and in test [7] was inactive. Further, the call in [8], in [9], in [10], in test [11], in test [12] and in [13] was inactive. The call in test [14], in [15] and in test [16] was inactive. In addition, the concentration at half-maximal activity (AC50) in [2] is 45.3 µM (active).

On to `CCCCC/C=C\CCC=O`, for which the compound was classed as inactive in test [1], in [3], in [4], in [5], in test [6] and in test [7]. For the same compound, the result in test [8], in [9], in [10], in test [11], in test [12] and in [13] was inactive. For the same compound, the compound was called inactive in test [14], in test [15], in test [17], in [16] and in test [18]. Also, the concentration at half-maximal activity (AC50) in test [2] was 27.8 µM (active).

Take `C1=CCCC1`: the compound was classed as inactive in test [1], in [2], in test [3], in test [4], in test [5] and in test [6]. Also, the call in [7], in [8], in test [9], in test [10], in test [11] and in [12] was inactive. Also, the result in [13], in test [15], in test [16], in test [18] and in test [19] was inactive.

Consider `CCCCCCCCCCOS(=O)(=O)O`, for which the outcome in test [1], in test [2], in [5], in [6], in test [7] and in [8] was inactive. The call in [9], in [10], in [11], in test [12], in test [13] and in test [14] was inactive. The compound was called inactive in test [15], in [16] and in [18]. For the same compound, the values for the half-maximal activity concentration (AC50) in [3] and in test [4] were 13.4 µM (active) and 55 µM (active), respectively.

As for `CC(C)c1ccc(C#N)cc1`, the compound was classed as inactive in test [1], in [2], in [3], in [4], in [5] and in [6]. Further, the compound was classed as inactive in [7], in test [8], in test [9], in test [10], in test [11] and in test [12]. Moreover, the outcome in test [13], in [15], in test [17], in test [16], in test [18] and in test [19] was inactive.

Regarding `CCOCC(=O)O`, the result in test [1], in [3], in test [4], in [5], in test [6] and in test [7] was inactive. Besides, the outcome in test [8], in test [9], in [10], in [11], in test [12] and in [13] was inactive. The call in test [17], in test [16] and in test [18] was inactive. Besides, in test [2], the AC50 was 72 µM (active).

In the case of `O=C1CCC(=O)N1Cl`, the compound was classed as inactive in [1], in [2], in [3], in test [4], in test [5] and in test [6]. Besides, the call in test [7], in [8], in test [9], in [10], in test [11] and in [12] was inactive. In addition, the outcome in test [13], in test [16], in [18] and in test [19] was inactive.
